Screening data: PubChem, National Center for Advancing Translational Sciences (NCATS)
Tau fluor cs = counter-screen for tau fibril formation inhibitors; tau K18 P301L Alexa594 fluorescence, heparin fibrillization; Potency, µM (highest dose often 57.7 µM), without a hit: top-dose activity change, negative = decrease; 280,000 tested, 0.93% active; also: potency is read from the fitted curve at half-maximal effect; nearly all actives have a fitted effect of over 55% in size
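Human K18 P301L tau (15 uM unlabeled plus 0.24 uM Alexa 594-labeled, final) in 100 mM sodium acetate pH 7 was mixed with compound and 20 uM heparin and incubated 6 hr at 37 C.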
Coupling enz = inhibits coupling enzyme system, counter-screen for aldolase hits | coupling enzyme system counterscreen, AmpLite Red fluorescence | activity change, negative = inhibition, % at 58.2 µM, hits read low | 290,000 tested, 0.67% active | AID 2472; in the data active = activity change below about -30%
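First, compound is pin-transferred into glyceraldehyde-3-phosphate coupling-enzyme reagent at 57.5 uM final and held 10 min at RT. Next, substrate, coupling system and AmpLite Red are added. After 20 min RT, fluorescence (525/598 nm) is read.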
Sfp inh = inhibitors of Bacillus subtilis Sfp phosphopantetheinyl transferase; Q9F4F7; AID 1490; Potency, µM, inactives show largest response in the series, negative = inhibition, actives largely listed as inhibitors; Biochemical Sfp PPTase activity, qHTS; 310,000 tested, 3.5% active;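 also: the enzyme is Sfp with the accession as filed and its product quenches rhodamine fluorescence; potency is read from the fitted curve at half-maximal effect; 0% = enzyme reaction without inhibitor and -100% = no enzyme wells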
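Compounds were incubated with enzyme (final 15 nM) for 15 min at room temperature before substrate addition started the reaction. Fluorescence at 525 nm excitation, 598 nm emission was recorded immediately and after 30 minutes.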
Tau fibril ThT = blocks human tau fibril formation measured by thioflavin T. AID 1460. P10636. recombinant tau K18 P301L (four-repeat tau fragment), heparin-induced fibrillization, ThT fluorescence. Potency, µM (top dose mostly 57.4 µM), without a hit: at the top dose activity, negative = inhibition, usual class: inhibitors. 270,000 tested, 2.1% active; also: potency is read from the fitted curve at half-maximal effect; nearly all actives have a fitted effect of over 55% in size
Target sequence (P10636 561-689 P618L limits assumed): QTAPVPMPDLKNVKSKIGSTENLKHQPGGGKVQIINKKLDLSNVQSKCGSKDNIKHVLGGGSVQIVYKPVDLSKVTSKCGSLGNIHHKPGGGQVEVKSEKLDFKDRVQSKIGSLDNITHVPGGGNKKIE
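Heparin-induced fibrillization of the P301L-mutant K18 repeat-domain fragment of human tau was followed by ThT binding in quantitative high-throughput format.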
JMJD2E inh = JMJD2E (human) inhibition; AID 2147; Potency, µM (titrated, usually from 57.1 µM), for inactives: at the highest dose activity change, negative = inhibition, actives largely listed as inhibitors; B2RXH2; JMJD2E catalytic domain, FDH-coupled NADH fluorescence (FDH is formaldehyde dehydrogenase); 230,000 tested, 1.6% active; active = well fitted inhibition curve with a large enough effect, not every such curve was filed as active; inconclusive = small, poorly fitted or top-dose-only effect, or another doubt; inactive = no such curve, though single readings can be large or run the other way;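 also: potency is read from the fitted curve at half-maximal effect; 0% = wells with enzyme and -100% = buffer wells without enzyme; nearly all actives have a fitted effect of over 50% in size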
Target sequence (B2RXH2 1-337 limits assumed): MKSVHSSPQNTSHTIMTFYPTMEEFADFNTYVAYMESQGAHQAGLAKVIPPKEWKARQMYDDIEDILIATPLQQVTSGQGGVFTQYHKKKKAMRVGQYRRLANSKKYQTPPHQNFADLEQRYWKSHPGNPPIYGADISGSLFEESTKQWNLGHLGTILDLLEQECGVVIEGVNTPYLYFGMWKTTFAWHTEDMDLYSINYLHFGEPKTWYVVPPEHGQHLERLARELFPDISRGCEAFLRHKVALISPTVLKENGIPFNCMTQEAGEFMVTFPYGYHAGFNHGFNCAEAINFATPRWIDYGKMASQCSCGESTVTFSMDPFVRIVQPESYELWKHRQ
Tau FP inhib = tau fibrillization inhibition (FP) | K18 P301L tau heparin fibrillization, Alexa594 FP, 6 h | Potency, µM (highest dose often 57.7 µM), for inactives: at the top dose activity, negative = inhibition, hits mostly inhibitors | 280,000 tested, 0.39% active | P10636; also: potency is read from the fitted curve at half-maximal effect; nearly all actives have a fitted effect of over 55% in size
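Recombinant K18 P301L […], labeled with Alexa 594 at 0.24 uM over 15 uM unlabeled; heparin inducer 20 uM final; 37 C, 6 hr; FP endpoint.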
The depositor's hits bear a star; ? = inconclusive; nt = no result shown; [ ] = another dose, or the depositor's remark. Shown are actives, neighbours in structure and some others; about 5.3% of the full set was active somewhere. Unless noted, calls follow the shape of the dose curve; as a rule, active = well fitted curve in the direction sought with a large enough effect; inconclusive = small, poorly fitted or top-dose-only effect, or another doubt; inactive = no such curve, though single readings can be large; an effect the other way counts as inactive or inconclusive. Unless noted, % is scaled to controls: 0 for no effect and ±100 for the full control effect.

SMILES	Tau fluor cs	Coupling enz	Sfp inh	Tau fibril ThT	JMJD2E inh	Tau FP inhib
COC(=O)N1C2=C(c3ccccc3[C@@H]1CC(=O)Nc1ccc(Br)cc1)[C@@H]1C(=O)N(c3ccccc3)C(=O)[C@@H]1[C@H](C)C2	-15%[11.6 µM]	-4	-17%	11%[11.5 µM]	-1%[11.4 µM]	-13%[11.6 µM]
CN(C)CCCN(C(=O)CCOc1ccccc1)c1nc2c(F)cccc2s1	-4%	4	50µM*	?	2%	?
CC(C)n1c(=S)[nH]c2c1c(=O)[nH]c(=O)n2C	-18%	4	10µM*	?	7.9µM*	?
Nc1ccc2nc(-c3ccccc3)c(-c3ccccc3)nc2c1	nt	nt	10%	nt	nt	nt
COC(=O)CSc1nc(C)cc(C)n1	-5%	0	14%	-5%	-5%	-1%
Cc1cc(C)n(CCc2nc(-c3ccco3)cs2)n1	-22%	-10	8.9µM*	35µM*	-18%	?
O=C(COC(=O)c1cncc(Br)c1)NCc1ccc(F)cc1	2%	2	24%	0%	-9%	4%
CNC(=S)N1N=C(c2ccc(C)cc2)CC1c1ccc(OC)cc1 (stereo not given)	-24%	1	2%	0%	1%	-4%
O=[N+]([O-])/C=C\c1ccc(N2CCCC2)c(F)c1	?	1	?	16µM*	11%	-8%
Cc1ccc(/C=N/n2c(-c3cccnc3)n[nH]c2=S)o1	-12%	7	56µM*	-11%	?	-3%
CC1=NN(C(N)=S)C(=O)C1N=Nc1ccc(F)cc1 (stereo not given)	nt	-1	-26%	nt	nt	nt
Cc1ccc(-n2c(-c3ccccc3)n[nH]c2=S)cc1	-2%	3	79µM*	-7%	?	-1%
CN1/C(=C\C=N\O)C(C)(C)c2ccccc21	1%	-8	12%	?	-6%	-5%
COc1ccc(Cc2nnc(N)s2)cc1OC	-1%	1	22µM*	-3%	-6%	-10%
Cc1ccc(OCc2nnc(SCC(=O)Nc3ccccc3C(C)C)o2)cc1	-14%	nt	nt	-6%	nt	-4%
O=C1Nc2ccc(F)cc2C12Nc1ccccc1-c1nnc(SCc3ccccc3Cl)nc1O2 (stereo not given)	?	-8	-3%	28µM*	4%	?
CC1=C(C#N)c2nc(N)c(C#N)c(C)c2/C1=C\c1ccc(C)cc1	?	nt	35µM*	18µM*	?	?
O=[N+]([O-])c1ccc(N/N=C/c2cccc(O)c2O)cc1	nt	-15	-6%	nt	nt	nt
Cc1nnc2c(N3CCN(C(=O)c4ccco4)CC3)nc3ccccc3n12	nt	nt	6%	nt	nt	nt
Cc1ccc(NCc2ccc(O)c3ncccc23)cc1C	-7%[2.34 µM]	-2	8%	4%	1%	7%
Nc1ccccc1Nc1cccc(C(F)(F)F)c1	?	-3	7%	-6%	-18%	14%
O=C(O)c1ccc(-n2c(-c3cc(C4CC4)[nH]n3)n[nH]c2=S)cc1	-13%	2	56µM*	-7%	-5%	-3%
O=C(/C=C/NNC(=O)c1ccccc1)c1ccc(Br)cc1	?	-1	5%	25µM*	-11%	1%
Brc1ccc2[nH]c3c(N4CCc5ccccc5C4)ncnc3c2c1	11µM*[quencher]	3	17%	-16%	3.5µM*	10%
